Inconclusive results are not listed. A call without a number means that no potency is given here. Values without a mark were called inactive. Calls of active or inactive are those of the source. The call rests on the fitted dose curve; in most records, active means well fitted inhibition curve with a large enough effect; inconclusive means small, poorly fitted or top-dose-only effect; inactive means flat fitted curve, though single readings scatter.
target: Calcium and integrin-binding protein 1 (Homo sapiens) (UniProt Q99828); assay: Primary qHTS for Identification of Calcium Integrin Binding Protein 1 (CIB1) Competitor (AID 1508620); settings: CIB1-GST / FITC-alphaIIb peptide fluorescence polarization; series mostly up to 114 µM;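 further: GST tagged CIB1 binding a fluorescein labelled alphaIIb integrin peptide tracer; top concentration of the series differs between compounds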
Sequence (Q99828 whole entry, looked up): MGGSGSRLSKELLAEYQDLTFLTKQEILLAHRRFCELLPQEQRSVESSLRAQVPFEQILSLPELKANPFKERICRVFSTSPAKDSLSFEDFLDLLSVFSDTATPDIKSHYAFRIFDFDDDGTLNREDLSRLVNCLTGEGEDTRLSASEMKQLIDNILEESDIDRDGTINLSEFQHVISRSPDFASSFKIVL
Method in brief: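 CIB1-GST (1 uM final) and compound incubated 15 min at room temperature before adding FITC-alphaIIb peptide tracer (100 nM final). Competition for binding read by fluorescence polarization (ex 480, em 540) after another 15 min at room temperature.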

SMILES | Potency | activity change, negative = inhibition
CC(=O)O[C@@H]1C[C@@]2(C)C(CC[C@]3(C)C2CC=C2C4CC(C)(C)CC[C@]4(C(=O)O)CC[C@]23C)C(C)(C)[C@H]1O (some centres undefined) | inactive | 
CC(=O)O[C@@H]1[C@@H](O)[C@H](O[C@@H]2[C@@H](O)[C@@H](O)[C@H](O[C@H]3[C@H](O[C@H]4[C@H](O[C@H]5CC[C@@]6(C)C(CC[C@]7(C)C6CC=C6[C@@H]8CC(C)(C)CC[C@]8(C(=O)O)CC[C@]67C)[C@]5(C)CO)O[C@H](CO)[C@@H](O)[C@@H]4O)OC[C@@H](O)[C@@H]3O)O[C@H]2C)OC[C@H]1O (some centres undefined) | inactive | 
C=C(C)C(=O)O[C@H]1[C@H]2C(=C)C(=O)O[C@@H]2C[C@@H](C)[C@@H]2O[C@@H]2C(=O)[C@](C)(O)[C@@H]1OC(=O)C(=C)C | inactive | 
CC(=O)O[C@H]1CC(C)(C)CC2[C@]13CO[C@@]21CCC2[C@@]4(C)CC[C@H](O[C@@H]5OC[C@H](O[C@@H]6O[C@H](CO)[C@@H](O)[C@H](O)[C@H]6O[C@@H]6OC[C@@H](O[C@@H]7O[C@H](CO)[C@@H](O)[C@H](O)[C@H]7O)[C@H](O)[C@H]6O)[C@H](O)[C@H]5O[C@@H]5O[C@H](CO)[C@@H](O)[C@H](O)[C@H]5O)[C@@](C)(CO)C4CC[C@@]2(C)[C@]1(C)C[C@H]3O (some centres undefined) |  | 3.35% [at 12.4 µM]
C[C@]12CC[C@@H]3c4ccc(O)c(O)c4CC[C@H]3[C@@H]1CCC2=O | inactive | 
CCC(C)(OC(C)=O)C(=O)O[C@H]1[C@H](OC(C)=O)[C@]2(CO)[C@H](O)[C@H](O)[C@]3(C)C(=CCC4[C@@]5(C)CC[C@H](O[C@@H]6O[C@H](C(=O)O)[C@@H](O)[C@H](O[C@@H]7OC[C@H](O)[C@H](O[C@@H]8OC[C@H](O)[C@H](O)[C@H]8O)[C@H]7O)[C@H]6O[C@@H]6O[C@H](CO)[C@@H](O)[C@H](O)[C@H]6O)C(C)(C)C5CC[C@]43C)[C@@H]2CC1(C)C (some centres undefined) |  | 5.33% [at 12.4 µM]
NC(=O)C1=CC2C3C=CC2C(OC3=O)O1 (centres undefined) | inactive | 
CC1(C)CC[C@]2(C(=O)O)[C@H](O)C[C@]3(C)C(=CCC4[C@@]5(C)CC[C@H](O[C@@H]6O[C@H](CO[C@@H]7OC[C@H](O)[C@H](O)[C@H]7O[C@@H]7OC[C@H](O)[C@H](O)[C@H]7O)[C@@H](O)[C@H](O)[C@H]6O)C(C)(C)C5CC[C@]43C)[C@@H]2C1 (some centres undefined) | inactive | 
CC(C)/C=C1\NC(=O)C(C(C)C)n2c1nc1ccccc1c2=O (centres undefined) | inactive | 
C=C1C(=O)OC2CC(C)C(CCC(C)=O)=CCC12 (centres undefined) | inactive | 
CC12CCC(OC3OC(CO)C(O)C(O)C3OC3OC(CO)C(O)C(O)C3O)CC1CCC1C2CCC2(C)/C(=C3/COC(=O)C3)CCC12O (centres undefined) | inactive | 
Cc1cc(C(=O)Nc2cc(Oc3ccc4nc(NC(=O)C5CC5)cn4n3)ccc2C)n(C)n1 | inactive | 
C=C1CC2OC(=O)C(COC)C2C(OC(=O)/C(C)=C\C)CC2(C)OC1=CC2=O (centres undefined) | inactive | 
CCN(Cc1cc(Nc2nc(C)cn3c(-c4cn[nH]c4)cnc23)sn1)C(C)(C)CO | inactive | 
CNCCC(c1cccs1)c1ccc(O)c2ccccc12 (centres undefined) | inactive | 
COc1cc(/C=C2\CC[C@H]3COC[C@@H](c4cc(F)c(F)c(F)c4)N3C2=O)ccc1-n1cnc(C)c1 | inactive | 
CC(C)CCCCC(=O)N[C@@H](CO)C(=O)N[C@@H](CC(C)C)C(=O)[C@@]1(CO)CO1 | inactive | 
C=C1C(=O)OC2C3=C(C)C(=O)CC3C(C)CC(O)C12 (centres undefined) | inactive | 
O=C(Nc1cccc2cccnc12)c1ccc(N2C(=O)[C@@H]3C4C=CC(C4)[C@@H]3C2=O)cc1 | inactive | 
C=C1C(=O)O[C@@H]2[C@H]1CC[C@H](C)C(CCC(=O)O)C2(C)O (some centres undefined) | inactive | 

SMILES | Potency | activity change, negative = inhibition
CCC(C)C(=O)OC1C(C)C2(O)C(C=C(CO)CC3(O)C(=O)C(C)=CC32)C2C(C)(C)C12OC(=O)C(C)C (centres undefined) | inactive | 
CC1(C(=O)Nc2ccc(F)nc2)CCCN1c1nc(Nc2cc(C3CC3)[nH]n2)c2cccn2n1 (centres undefined) | inactive | 
O=C(Nc1ccc2[nH]nc(-c3ccncc3)c2c1)[C@@H]1CCN(CC(=O)N2CCN(c3ccc(-c4ncccn4)cc3)CC2)C1 | inactive | 
CC(=O)O[C@@H]1CC[C@@]2(C)[C@H](CC[C@@H]3[C@@H]2C[C@H](OC(C)=O)[C@]2(C)[C@@H](C(C)=O)CC[C@@H]32)C1 | inactive | 
CNC(=O)c1cc(Oc2ccc(NC(=O)c3cccc(C(F)(F)F)c3)cc2)ccn1 | inactive | 
C=C1CCC2C(C)(C(=O)O)CCCC2(C)C1CCC1=CCOC1=O (centres undefined) | inactive | 
COc1cc(CCO)ccc1O[C@@H]1O[C@H](CO)[C@@H](O)[C@H](O)[C@H]1O | inactive | 
COC(=O)CC(O)CC(O)/C=C/c1c(C)ccc2c1C(OC(C)=O)CC(C)C2 (centres undefined) | inactive | 
CCCCOc1ccc(S(=O)(=O)n2c(C)nc3ccccc32)cc1 | inactive | 
COc1cc(/C=C/C(=O)NCCn2c(C(F)(F)F)cc3ccccc32)cc(OC)c1OC | inactive | 
CN(C)C(=O)C(=O)c1cn(C)c2cc(Cl)c(C(=O)N3CCC(Cc4ccc(F)cc4)CC3)cc12 | inactive | 
C=C1C(=O)O[C@H]2CC(=C)[C@H]3CC[C@@](C)(O)[C@@H]3CC12 (some centres undefined) | inactive | 
C=C[C@@]1(C)C=C2C(=O)C(O)=C3[C@](C)(C(=O)O)CC[C@@H]4C[C@]34[C@]2(O)C(=O)C1 | inactive | 
COC(=O)N1CC2(CC2)C[C@H](C(=O)NO)[C@H]1C(=O)N1CCN(c2ccccc2)CC1 | inactive | 
COCC(c1ccc(C(F)(F)F)cc1)N1CCN(C2(C)CCN(C(=O)c3c(C)ncnc3C)CC2)CC1C (centres undefined) | inactive | 
COc1ccc(C2=NC(c3ccc(Cl)cc3)C(c3ccc(Cl)cc3)N2C(=O)N2CCNC(=O)C2)c(OC(C)C)c1 (centres undefined) | inactive | 
C/C=C/C=C/C=C/C(=O)O[C@@H]1C=C2COC(=O)[C@]2(O)[C@@]2(C)CCCC(C)(C)[C@H]12 | inactive | 
COc1cc2ncnc(Nc3ccc(O)c(Br)c3)c2cc1OC | inactive | 
CC1(C)CCC(C)(C)c2cc(C#Cc3ccc(C(=O)O)cc3)ccc21 | inactive | 
